Source: the supplement of paper PMC4962491
± gives the standard deviation of the averaged measurements.

System: FaDu
Experiment: mitochondrial oxygen consumption rate normalised to cell number, Z score vs plate DMSO wells; higher = higher oxygen consumption (negative = OCR reduction)
Details: treatment time 24 h, assay medium: 5 mM glucose, 5 mM pyruvate, 4 mM glutamine
Method: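 Secondary screen: FaDu cells were incubated 24 h with the top 130 primary hits at 0.08, 0.4, 2 or 10 uM. Mitochondrial-specific OCR (basal minus antimycin A) was measured on a Seahorse XF96 in medium with 5 mM glucose, 5 mM pyruvate and 4 mM glutamine and normalised to Hoechst cell number. OCR score = (OCR - mean of plate DMSO wells) / SD of plate DMSO wells. Three repeats.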
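Further: compound exposure in DMEM (4 mM L-glutamine, 5 mM glucose), antimycin A injected at 2 µM after the basal reading and its residual OCR subtracted from basal.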

Row | Compound | mitochondrial oxygen consumption rate normalised (0.08 µM) | mitochondrial oxygen consumption rate normalised (0.4 µM) | mitochondrial oxygen consumption rate normalised (2 µM) | mitochondrial oxygen consumption rate normalised (10 µM)
1 | Nc1nc(Cl)nc2c1ncn2[C@H]1C[C@H](O)[C@@H](CO)O1 [Cladribine] | 0.0971 ± 0.62 | 1.11 ± 0.78 | 0.797 ± 2 | -0.553 ± 2.5
2 | Nc1ncn([C@@H]2O[C@H](CO)[C@@H](O)[C@H]2O)c(=O)n1 | -0.369 ± 1.5 | 1.15 ± 0.3 | -1.48 ± 1.4 | -2.3 ± 1.5
3 | Nc1c2ccccc2nc2ccccc12 | -1.04 ± 0.95 | -0.393 ± 0.47 | -2.4 ± 0.075 | -9.41 ± 0.65
4 | CC(C)OC(=O)C(C)(C)Oc1ccc(C(=O)c2ccc(Cl)cc2)cc1 | -0.014 ± 0.66 | 1.08 ± 0.7 | 0.455 ± 1.1 | -2.82 ± 2.6
5 | CCCCCCCCCCCCCCCCCCCCCCO | 0.402 ± 1.5 | 0.592 ± 1.3 | 0.538 ± 0.35 | -0.999 ± 1.9
6 | COc1c2occc2cc2ccc(=O)oc12 | -0.411 ± 1.2 | 0.146 ± 0.75 | -0.807 ± 2.3 | -1.8 ± 2.2
7 | CC(C)(C)CC(C)(C)c1ccc(OCCOCC[N+](C)(C)Cc2ccccc2)cc1 | -0.0571 ± 1.2 | 0.0149 ± 0.7 | -6.66 ± 0.41 | -13 ± 0.41
8 | O=[N+]([O-])c1ccc(O)c2ncccc12 | 0.333 ± 0.4 | 1.67 ± 1.1 | -0.415 ± 1.2 | -3.63 ± 2.5
9 | COc1ccc2cc3[n+](cc2c1OC)CCc1cc2c(cc1-3)OCO2 | -0.246 ± 0.98 | -0.535 ± 0.76 | -6.29 ± 0.22 | -13.55 ± 0.13
10 | Cc1cc(C2CCCCC2)n(O)c(=O)c1 | -0.736 ± 1.4 | 1.35 ± 1 | -3.51 ± 0.86 | -3.81 ± 1.9
